Results taken from PubChem BioAssay (NCI).
The panel holds about 83,000 compounds, 20% with a hit somewhere; the sample as a whole holds those more often.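 Cell lines were cultured in 96-well plates, exposed to a single compound concentration, and assessed for percent growth 48 hours later.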 Unmarked numbers belong to inactive results. The source made the active and inactive calls. How the source made its calls: active means growth percent below 10; inactive means the rest.

Each compound was assayed on SK-OV-3 ovarian (assay: NCI-60 one-dose screen, 48 h (100 = growth as untreated, 0 = no growth, -100 = all killed)). Settings: 10 µM unless noted.
For `O=C(/C=C/c1c(-c2ccc(Cl)cc2)nn(-c2ccccc2)c1C(F)(F)F)c1ccc(Cl)cc1`, the growth was 82.7%. For `Cc1c(C)c([N+](=O)[O-])c(C)c([N+](=O)[O-])c1C`, the growth was 114%. With `CC(c1ccccc1)C(C(=O)c1ccccc1)c1ccccc1` (stereo not drawn) the growth was 101%. In the case of `COc1cc(NC(=O)CSc2nc3ccc(C)cc3c(=O)n2Cc2ccccc2)cc(OC)c1OC`, the growth is reported as 40%. `CCN(c1ccccc1)S(=O)(=O)c1cc([N+](=O)[O-])ccc1Cl` showed a growth of 55.3%. Compound `COC1=CC(=O)c2ccccc2C1=O` has a growth of 101%. In the case of `COC(=O)c1ccc2c(c1)[n+](=O)c(C(C)=O)c(C(F)(F)F)n2[O-]`, the growth is reported as -31.4% (active). `COc1cc(/C=C/C(=O)c2nc3cc(F)ccc3nc2C)cc(OC)c1OC` gave a growth of 113%. `COc1ccc(/C=C/C(=O)Nc2cc(/C=C\c3cc(OC)c(OC)c(OC)c3)cc(OC)c2OC)cc1OC` showed a growth of 11.6%. In the case of `N#C/C(=C\c1cccc(C#N)c1)c1ccccc1`, the growth is reported as 105%. Work on `C[C@H]1[C@H]2[C@H]3CC[C@@H]4[C@@]5(C)CC[C@H](O)C(C)(C)[C@@H]5CC[C@@]4(C)[C@]3(C)CC[C@]23CO[C@]1(C)[C@@H](C(=O)/C=C\c1ccco1)C3` yielded a growth of 103%. For `COc1cc2cc(Oc3cccc(NC(=O)Nc4cc(C(F)(F)F)cc(C(F)(F)F)c4)c3)c(C)nc2cc1OC`, the growth was -1.05% (active). Compound `Cc1ncc(C(=O)Nc2ccc(CN3CCN(C)CC3)c(C(F)(F)F)c2)cc1C#Cc1cnc(N)cc1C#N` has a growth of 20.6%.
